Among the data in the antibiotic and cytotoxicity screens of Wong et al. (2023) are cytotoxicity call values, retold here.

Hit rate of the full screen: of about 39,000 compounds, about 3,300 (8.5%) were called active. The sample holds actives, similar compounds and a random draw of the others, so the mix is not that of the screen.

This assay relates to HepG2. The assay is described as follows: cytotoxicity call (relative viability < 0.9). The following applies: 10 µM.
Turning to `COc1ccc(C#Cc2ccc3c(c2)O[C@H](CN(C)C(=O)c2ccccn2)[C@H](C)CN([C@@H](C)CO)S3(=O)=O)cc1`, the cytotoxicity call is “active”.
`O=C(N[C@@H](c1ccc(-c2ccccc2)cc1)c1cnccn1)C1CCN(Cc2ccc(Cl)c(Cl)c2)CC1`: the cytotoxicity call is “inactive”.
Turning to `C[C@H]1CCCCO[C@H](CN(C)Cc2ccc(C(F)(F)F)cc2)[C@@H](C)CN([C@@H](C)CO)C(=O)c2cc(NC(=O)Nc3ccc(F)cc3)ccc2O1`, the cytotoxicity call was “active”.
Take `C[C@@H]1CN([C@H](C)CO)C(=O)Cc2cc(NC(=O)NC3CCCCC3)ccc2O[C@H]1CN(C)Cc1ccc(C(F)(F)F)cc1`: the cytotoxicity call is “inactive”.
Then `COc1ccc(COCC23Oc4ccccc4[C@H]([C@H]2CO)n2c(c4c(c(C(C)=O)c2=O)C(=O)N(C)C4=O)N3C)cc1`, with “inactive”; and `C[C@H](CO)N1C[C@H](C)[C@H](CN(C)C(=O)Nc2cccc3ccccc23)Oc2ccc(NC(=O)Nc3ccccc3)cc2CC1=O`, with “inactive”; and `CCCNC(=O)c1cc2c(c(-c3cccc(-c4cccc(F)c4)c3)n1)[C@@H](CCO)N([S@](=O)C(C)(C)C)C2`, with “inactive”.
Regarding `Cc1ccc(S(=O)(=O)N(C)C[C@H]2OCCCC[C@@H](C)Oc3ccc(NC(=O)NC4CCCCC4)cc3C(=O)N([C@H](C)CO)C[C@@H]2C)cc1`, the cytotoxicity call was “inactive”.
To `C[C@@H]1CN([C@H](C)CO)S(=O)(=O)c2ccc(-c3cccc(C#N)c3)cc2O[C@H]1CN(C)C(=O)c1ccncc1` belongs “inactive”; to `C[C@@H]1CN([C@@H](C)CO)C(=O)c2cc(NS(=O)(=O)c3ccc(Cl)cc3)ccc2O[C@@H](C)CCCCO[C@@H]1CN(C)CC1CCCCC1`, “inactive”; to `COc1ccc(S(=O)(=O)N2C[C@@H](O)COC[C@@H]3O[C@@H](CC(=O)N[C@@H]4CCN(Cc5ccccc5)C4)CC[C@H]32)cc1`, “inactive”.
To `COc1ccc(S(=O)(=O)Nc2ccc3c(c2)C(=O)N([C@H](C)CO)C[C@@H](C)[C@@H](CN(C)Cc2ccc(C(F)(F)F)cc2)OCCCC[C@H](C)O3)cc1` belongs “inactive”; to `C[C@@H]1CN([C@H](C)CO)C(=O)Cc2cc(NC(=O)Nc3ccc(C(F)(F)F)cc3)ccc2O[C@H]1CN(C)C(=O)Nc1ccc2c(c1)OCO2`, “inactive”; to `CCCNC(=O)C[C@H]1CC[C@@H]2[C@@H](COc3ccc(NC(=O)c4ccc5c(c4)OCO5)cc3C(=O)N2C)O1`, “active”.
Then `C[C@@H]1CCCCO[C@H](CN(C)C)[C@H](C)CN([C@@H](C)CO)C(=O)c2cc(NC(=O)Nc3ccc(C(F)(F)F)cc3)ccc2O1`, with “active”; and `Cc1noc(C)c1S(=O)(=O)Nc1ccc2c(c1)C(=O)N([C@H](C)CO)C[C@@H](C)[C@@H](CN(C)C(=O)Nc1cccc3ccccc13)OCCCC[C@@H](C)O2`, with “inactive”; and `C[C@H](CO)N1C[C@H](C)[C@@H](CN(C)S(=O)(=O)c2ccc(Cl)cc2)Oc2ccc(NC(=O)Nc3ccc(C(F)(F)F)cc3)cc2CC1=O`, with “active”.
Regarding `C[C@H](CO)N1C[C@H](C)[C@H](CN(C)Cc2ccc(C(F)(F)F)cc2)OCCCC[C@H](C)Oc2ccc(NS(=O)(=O)c3ccc(Cl)cc3)cc2C1=O`, the cytotoxicity call was “active”.
As for `COC(=O)[C@@H](Cc1ccc(-n2cc(C(=O)NO)nn2)cc1)N1CC2=CC(=O)[C@@H](C3CC3)[C@@H]2[C@H]1[C@H](O)Cc1ccccc1`, the cytotoxicity call was “inactive”.
Then `C[C@@H]1CN([C@@H](C)CO)C(=O)c2cccc(NC(=O)Nc3ccc(C(F)(F)F)cc3)c2O[C@H]1CN(C)C(=O)Nc1ccc2c(c1)OCO2`, with “inactive”; and `CCCN(C)C[C@H]1OCCCC[C@@H](C)Oc2ccc(NC(=O)Nc3ccc(C(F)(F)F)cc3)cc2C(=O)N([C@H](C)CO)C[C@H]1C`, with “inactive”.
To `C[C@@H]1CN([C@H](C)CO)C(=O)c2cc(NC(=O)Nc3cccc4ccccc34)ccc2O[C@@H]1CN(C)S(=O)(=O)c1ccc(F)cc1` belongs “inactive”; to `C[C@@H]1CN([C@@H](C)CO)C(=O)c2cccc(NC(=O)Nc3ccc(F)cc3)c2O[C@@H]1CN(C)C(=O)Nc1cccc2ccccc12`, “inactive”; to `CC(C)NC(=O)N(C)C[C@@H]1OCc2cn(nn2)CCCC(=O)N([C@@H](C)CO)C[C@H]1C`, “inactive”.
For `CC(C)NC(=O)N(C)C[C@@H]1Oc2ccc(NC(=O)Nc3ccc4c(c3)OCO4)cc2C(=O)N([C@@H](C)CO)C[C@@H]1C`, the cytotoxicity call is “active”.
Then `O=C(O)c1ccc[nH]1`, with “inactive”; and `Cc1ccc(S(=O)(=O)N[C@H](C(=O)NCCn2cc(CCC(=O)NO)nn2)C(C)C)cc1`, with “inactive”; and `CC(C)CC(=O)N1CCN(S(C)(=O)=O)CC1`, with “inactive”.
Regarding `C[C@@H]1CCCCO[C@@H](CN(C)C(=O)Cc2ccccc2)[C@H](C)CN([C@H](C)CO)C(=O)c2cc(NC(=O)NC3CCCCC3)ccc2O1`, the cytotoxicity call is “active”.
Regarding `C[C@@H]1CN([C@@H](C)CO)C(=O)c2cc(NS(=O)(=O)c3cn(C)cn3)ccc2O[C@@H](C)CCCCO[C@H]1CN(C)C`, the cytotoxicity call is “inactive”.
To `Cc1ccc(/C=N/Nc2cnnc(=O)[nH]2)o1` belongs “inactive”; to `C[C@@H]1CN([C@H](C)CO)C(=O)c2cc(NS(C)(=O)=O)ccc2O[C@@H]1CN(C)C(=O)Nc1ccc(F)cc1`, “inactive”; to `C[C@H](CO)N1C[C@H](C)[C@@H](CN(C)C(=O)Nc2ccc(C(F)(F)F)cc2)OCCCC[C@H](C)Oc2ccc(NS(=O)(=O)c3ccc(Cl)cc3)cc2C1=O`, “active”.
With `Cc1ccc(S(=O)(=O)Nc2ccc3c(c2)C(=O)N([C@@H](C)CO)C[C@H](C)[C@@H](CN(C)Cc2ccc4c(c2)OCO4)OCCCC[C@@H](C)O3)cc1`, the cytotoxicity call was “inactive”.
Take `C[C@@H]1CN([C@@H](C)CO)C(=O)c2cccc(NC(=O)Nc3ccc4c(c3)OCO4)c2O[C@@H]1CN(C)Cc1ccc(Cl)c(Cl)c1`: the cytotoxicity call is “inactive”.
On to `C[C@@H]1CN([C@H](C)CO)C(=O)c2cc(NS(=O)(=O)c3ccc(Cl)cc3)ccc2O[C@@H](C)CCCCO[C@@H]1CN(C)S(=O)(=O)c1cccs1`, for which the cytotoxicity call was “inactive”.
Consider `Cc1noc(C)c1S(=O)(=O)Nc1cccc2c1O[C@H](CN(C)C(=O)Nc1ccc3c(c1)OCO3)[C@H](C)CN([C@H](C)CO)C2=O`, for which the cytotoxicity call was “inactive”.
